These results are taken from PubChem BioAssay AID2685 (National Center for Advancing Translational Sciences (NCATS), 2010).

The campaign covered roughly 320,000 compounds. About 2,100 (0.66%) were called active. Not shown: some 53% with an inconclusive outcome. The call rests on the fitted dose curve; in most records, active means well fitted inhibition curve with a large enough effect in the signal ratio, with a control signal flat (not every such curve was filed as active); inconclusive means small, poorly fitted or top-dose-only effect, or effect the other way, or a change in a side signal; inactive means flat fitted curve, though single readings scatter; the % refers to the signal ratio. For the sample, actives were picked, then their nearest neighbours and some compounds at random.
Potency means the concentration at half of the fitted maximal effect.

The assay in a line: qHTS Assay for Lipid Storage Modulators in Drosophila S3 Cells.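 On cell number change: cells counted by Cell Tracker Red CMTPX staining in the red channel.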 On lipid storage change, negative = inhibition: on the % scale 0 is the no-effect control and ±100 the full control effect. The following applies: BODIPY lipid droplet fluorescence, 18-24 h, cells fed with added oleic acid; cell number change: measured here: cell count max response; series mostly up to 46.1 µM; lipid storage change, negative = inhibition: at the top concentration. The method, boiled down: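 Laser-scanning cytometry quantifies lipid droplet accumulation (500–530 nm total intensity; droplet/cell object ratio) in oleic acid-fed (400 uM added) Drosophila S3 cells treated with a concentration series. 20 uM Triacsin C defined 100% inhibition.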
(qHTS replaces the single test concentration by a dilution series.)
Regarding `CC(=O)c1ccc(OC(C)C)c(CN2CCCCC2)c1`, the “lipid storage change, negative = inhibition” value is -11.4% (inactive) and the cell number change turned out to be -4.17%. For `COc1ccc(C(=O)C[n+]2cccc(C)c2)cc1`, in that order: 4.32% (inactive) and 11.3%.

For the compound `Nc1nonc1C(=O)N/N=C/c1ccc(Br)o1`, the “lipid storage change, negative = inhibition” value is -2.4% (inactive) and the cell number change worked out at 5.25%.

As for `O=C1N=C(N2CCN(c3cccc4ccccc34)CC2)S/C1=C/c1cccs1`, the outcome was inactive.

Turning to `CCn1c(SCC(=O)N(C)C2CCS(=O)(=O)C2)nnc1-c1ccccc1` (stereo unspecified), the “lipid storage change, negative = inhibition” value was -21% (inactive) and the cell number change was -11.5%.

Take `CCCSc1nnc(NC(=O)CSc2nc3[nH]c(=O)cc(O)c3s2)s1`: the call was inactive and the cell number change is -1.41%. As to `COc1cccc(C(=O)NCCS(=O)(=O)N2CC(C)CC(C)C2)c1` (stereo unspecified), the “lipid storage change, negative = inhibition” value is 27% (inactive) and the cell number change was 28.7%. Regarding `CCCOc1ccc(N2C(=O)CC(NCc3cccs3)C2=O)cc1` (stereo unspecified), the “lipid storage change, negative = inhibition” value is 4.41% (inactive) and the cell number change is 15.4%. The like results for `CN(C)S(=O)(=O)Nc1ccccc1F` were, in that order, -12.4% (inactive) and -0.564%.

Take `CCN(C(=O)CN1CCN(c2ccccc2)CC1)c1c(N)n(Cc2ccccc2)c(=O)[nH]c1=O`: the Potency is 13 µM (active) and the cell number change was -21.7%.

On to `COCCn1nnnc1C(c1ccccn1)N1CCN(c2cccc(C)c2C)CC1` (stereo unspecified), for which the “lipid storage change, negative = inhibition” value was 3.18% (inactive) and the cell number change amounted to 1.34%. The like results for `CCc1ccc(NC(=O)NCC2CCN(Cc3cccc(Cl)c3)CC2)cc1` were, in that order, -2.08% (inactive) and -23.4%. Turning to `C=CCn1c(=O)c(C(=O)Nc2ccccc2O)c(O)c2ccccc21`, the “lipid storage change, negative = inhibition” value was 6.29% (inactive) and the cell number change was found to be 3.13%. As to `CC(=O)c1ccc(N(CC(=O)NC2CCCCC2)C(=O)c2csnn2)cc1`, the “lipid storage change, negative = inhibition” value was -2.57% (inactive) and the cell number change came to -0.427%. For `COc1ccc(Cn2nnnc2CN(Cc2cc3cccc(C)c3[nH]c2=O)C2CCCC2)cc1`, in that order: -1.09% (inactive) and -3.93%. The like results for `COc1ccc(C(=O)NCCCCNC(=O)c2ccc(OC)c(OC)c2)cc1OC` were, in that order, 17.3% (inactive) and 11.4%. The like results for `COC(=O)c1ccc(COc2cc([N+](=O)[O-])cc3cccnc23)o1` were, in that order, -4.43% (inactive) and 5.31%. Consider `O=C(N1CCCC1)C12CC3CCC(CC(C3)C1)C2`, for which the “lipid storage change, negative = inhibition” value was -23.5% (inactive) and the cell number change was 3.73%.

For `CN(CC(=O)Nc1cccc(F)c1)C(=O)c1cc(-c2ccccc2)nc2ccccc12`, the lipid storage change, negative = inhibition is 3.36% [at 0.0737 µM] (inactive). Regarding `O=C(COc1ccc([N+](=O)[O-])cc1)Nc1ccc(N2CCN(C(=O)c3ccco3)CC2)cc1`, the Potency is 2.06 µM (active) and the cell number change is -6.49%. For `CCN(C(=O)CSc1nc2ccc(OC)cc2[nH]1)C1CCS(=O)(=O)C1` (stereo unspecified), the “lipid storage change, negative = inhibition” value is 23% (inactive). With `CCCCCCN1C2=NCCCN2c2ccccc21`, the result was inactive and the cell number change is -6.55%. With `CCOc1ccc(-n2cc(-c3ccccc3)c3c(SC(C)C(=O)OC)ncnc32)cc1` (stereo unspecified), the “lipid storage change, negative = inhibition” value is -15.9% (inactive) and the cell number change was -20.7%. The like results for `CCCc1c(O)nc(SCC(=O)O)[nH]c1=O` were, in that order, 23.9% (inactive) and -0.742%. Turning to `O=C1CN(CC(=O)N2CCOCC2)c2ccccc2O1`, the compound was called inactive.

For `CC(NC(=O)COC(=O)CCN1C(=O)C2CC=CCC2C1=O)c1ccc(Br)cc1` (stereo unspecified), the Potency is 9.2 µM (active) and the cell number change was 1.69%. In the case of `C=CCSc1nc(O)c(CC)c(=O)n1C(C)CC` (stereo unspecified), the compound was called inactive and the cell number change amounted to -4.8%. On to `Cc1ccc(C2=NOC(=O)/C2=C\C=C\c2ccccc2)cc1`, for which the Potency was 4.61 µM (active) and the cell number change was found to be -25.2%. In the case of `Cc1cc(NC(=O)CSc2nc(C(C)(C)C)nc3ccccc23)no1`, the “lipid storage change, negative = inhibition” value is -21.1% (inactive) and the cell number change was -18%. For `O=C(CSc1nc(O)cc(=O)n1-c1ccccc1)c1ccc(Br)cc1`, in that order: 26.5% [at 9.22 µM] (inactive) and -4.08%.

As to `CC(=Nc1ccc(O)cc1)c1sc2ccccc2c1O`, the “lipid storage change, negative = inhibition” value was 4.99% (inactive) and the cell number change is 0.835%. `O=C(CCCC(=O)c1ccccc1)NCCc1ccccc1F`: the “lipid storage change, negative = inhibition” value was 2.38% (inactive) and the cell number change was 22%. `O=C1NCC(COCc2ccco2)O1` (stereo unspecified): the Potency was 16.4 µM (active) and the cell number change was 0.961%.

For the compound `Cc1cc(C(=O)CN2C(=O)C(=O)N(C3CCCC3)C2=O)c(C)n1CCc1ccc(F)cc1`, the Potency was 20.6 µM (active) and the cell number change was -15.3%. `Cc1cc(C)c(OCCCCN(C)Cc2ccccc2)c(C)c1`: the Potency was 7.31 µM (active) and the cell number change was -22%. `CC(C)(C)C(=O)CC1(O)C(=O)N(Cc2ccc(Cl)cc2)c2ccccc21` (stereo unspecified): the “lipid storage change, negative = inhibition” value is 2% (inactive) and the cell number change amounted to 7.61%. For `O=C(Nc1ccc(N2CCCC2)c(Cl)c1)c1ccc([N+](=O)[O-])o1`, in that order: -19.2% (inactive) and 2.06%. Turning to `O=C(NCCO)c1ccccc1O`, the result was inactive and the cell number change is 26.5%. With `Cc1cc(C(=O)NC2CCCc3c2cnn3-c2cccc(C)c2C)n(C)n1` (stereo unspecified), the Potency was 0.92 µM (active) and the cell number change was 5.94%. With `Cc1cc(/C(N)=N/OC(=O)Nc2ccccc2)no1`, the “lipid storage change, negative = inhibition” value was -0.219% (inactive) and the cell number change was 22.2%. With `O=C1OCc2ccc(NC(=O)c3ccccc3C(=O)O)cc21`, the “lipid storage change, negative = inhibition” value is -11.6% (inactive) and the cell number change came to 2.9%. As for `O=C(COC(=O)Cc1ccccc1F)Nc1cc(S(=O)(=O)N2CCOCC2)ccc1N1CCCC1`, the “lipid storage change, negative = inhibition” value was 0.102% (inactive) and the cell number change was 0.15%. Consider `O=C(CSc1nnc(NC(=O)c2ccccc2)s1)NC1CCCC1`, for which the outcome was inactive and the cell number change was found to be -5.42%. With `O=c1[nH]c2ccccc2nc1C(F)(F)F`, the “lipid storage change, negative = inhibition” value was 8.88% (inactive) and the cell number change was 17.1%. In the case of `Cc1cccc(NC(=O)C2CCCN2C(=O)Oc2ccccc2)c1` (stereo unspecified), the “lipid storage change, negative = inhibition” value is -0.0768% (inactive) and the cell number change was -1.72%.
